We go through 99 compounds from ChEMBL document CHEMBL4888484, “Replenishing the malaria drug discovery pipeline: Screening and hit evaluation of the MMV Hit Generation Library 1 (HGL1) against asexual blood stage Plasmodium falciparum ,using a nano luciferase reporter read-out” (2022).

About 410 (8.5%) of roughly 4,800 compounds showed an effect of 50% or more. The full list was thinned out, with strong results kept by preference.

The subject of the test is Plasmodium falciparum. The test is described as follows: Confirmatory screen in NF54 pLDH assay, in single point, at 2uM, 72h. The format is functional, Erythrocyte. The conditions noted are these: timepoint 72 hour.
For orientation: % Inhibition means the drop in the measured response relative to a control, in per cent. As to `COc1ccc(CC[C@H](C)NC(=O)NCCCN2CCCC2=O)cc1`, the “% Inhibition” value is given as 11%. With `Cc1cc(=O)[nH]c(-n2nc(C3CC3)cc2NC(=O)C(C)(C)Oc2ccc(Cl)cc2)n1`, the “% Inhibition” value was 82%. The same measure for `O=C(Cn1c(=O)n(Cc2ccco2)c(=O)c2ccccc21)NC1CCCCC1`: 10%; for `CN(C)c1nc(CN2CCC[C@H](c3n[nH]c(-c4ccccc4)n3)C2)ns1`: 2%; for `O=C(Nc1nc(CCc2c[nH]c3ccccc23)n[nH]1)c1cccnc1`: 12%. For `Nc1ncncc1C(=O)NCCc1c[nH]c2ccc(F)cc12`, the “% Inhibition” value turned out to be 6%. Regarding `CCCNC(=O)CS(=O)(=O)Cc1cccc(Br)c1C`, the “% Inhibition” value is given as -14%. As to `Cc1cc(=O)n2ncc(C(=O)Nc3ccc(F)cc3F)c2[nH]1`, the “% Inhibition” value worked out at 10%. To `CC(C)(C)n1nc2nc(NCCN3CCCCC3)nc(-c3ccc(F)c(Cl)c3)c2c1N` belongs 76%; to `Cc1n[nH]c2ncc(NC(=O)c3ccc(CCC(F)(F)F)cc3)cc12`, 17%.

With `CN(C)c1cc(C(=O)N2CCOC3CCCCC32)ccn1` (centres undefined), the “% Inhibition” value was found to be 3%. With `Cc1c(C)n(C[C@@H](O)CNC2CCCC2)c2c(Cl)cccc12`, the “% Inhibition” value is recorded as -18%. Turning to `Cc1cnccc1NCCNCc1cccc(O)c1Cl`, the “% Inhibition” value amounted to 101%. Regarding `CC1CCC(c2noc([C@H]3CCO[C@@H]3c3cncc(Br)c3)n2)CC1` (some centres undefined), the “% Inhibition” value was determined as 59%. With `Nc1nc(-c2ccccc2)c2cc3c(nn12)C[C@H](c1ccc(F)cc1)CC3=O`, the “% Inhibition” value was -6%.

As to `Cn1cc(NC(=O)Nc2cccc(OCC(F)F)n2)cn1`, the “% Inhibition” value was -7%. On to `O=C(CN1CCN(Cc2cccc(Cl)c2)C1=O)N1CCN(c2ccccc2)CC1`, for which the “% Inhibition” value was found to be 4%. Turning to `Cc1c(C(=O)NC2CC2)cc(-c2ccccc2)n1C`, the “% Inhibition” value is given as 6%. For `COc1ccc(-c2cn3cc(C)nc3n2C)cc1`, the “% Inhibition” value is listed as 0%. On to `Cc1ccnc2nc(C(=O)N(CC3CC3)CC(F)(F)F)nn12`, for which the “% Inhibition” value is on record as 10%. For the compound `CN(C)c1nccc(NC[C@H](N)c2ccccc2)n1`, the “% Inhibition” value is given as -12%.

Consider `CCc1ccc(NC(=O)c2sc3nc(C)c(C(=O)Nc4ccc(C)cc4C)c(-c4ccccc4Cl)c3c2N)cc1`, for which the “% Inhibition” value is on record as 5%. For the compound `CC1CCN(C[C@H](O)C(F)(F)F)CC1`, the “% Inhibition” value was 5%.

For `CN1CCC(Nc2ncnc3c2cnn3C)C1c1ccc(Cl)cc1` (centres undefined), the “% Inhibition” value is reported as 12%. For the compound `CCN(CC)C(=O)c1cc(C)n(-c2ccc3c(c2)OCCO3)c1C`, the “% Inhibition” value is recorded as -3%. Regarding `Cc1[nH]c2ncnc(NC(=O)c3cccc(-n4ccnn4)c3)c2c1C`, the “% Inhibition” value is on record as 12%. For the compound `Cc1ccc(OCc2cccc(C(=O)N3CCC[C@@H]3CN3CCCCC3)c2)cn1`, the “% Inhibition” value was 9%. `Cc1cc(C)c(C(=O)Cn2nc3ccc(-c4ccc(Cl)cc4)nn3c2=O)c(C)c1`: the “% Inhibition” value is given as 10%. With `Cc1ccccc1CN(Cc1ccccn1)Cc1ccnn1C`, the “% Inhibition” value is recorded as -5%. With `Cc1noc(-c2csc(-c3c[nH]cn3)n2)n1`, the “% Inhibition” value came to -1%.

`COc1ccc2cc3n(c2c1)C[C@](C(=O)NC1CCCCCC1)(c1ccccc1)N(Cc1cccc(Br)c1)C3=O`: the “% Inhibition” value turned out to be 10%. To `Cc1ccc(S(=O)(=O)Nc2c(S(=O)(=O)c3ccccc3)c3nc4ccccc4nc3n2CCc2ccccc2)cc1` belongs 100%; to `Cc1noc(C)c1CN1C[C@@H]2Oc3cc(F)ccc3C(=O)N(C)[C@@H]2C1`, 97%; to `CC(=O)N1CCCN(C(=O)c2ccccc2)CCNC(=O)[C@@H]2CCC[C@@H]21`, 9%. To `CCOC(=O)c1nc[nH]c1-n1nc(C)cc1C` belongs 7%. Turning to `CCOc1cc(CNC2CCCCC2)cc(Cl)c1OCc1ccc(C)cc1`, the “% Inhibition” value is reported as -4%. For the compound `O=C1C2CC2C(=O)N1Cc1ccccc1` (centres undefined), the “% Inhibition” value was 10%. With `NS(=O)(=O)c1ccc(CCNc2nc(-c3ccccc3)nc3ccccc23)cc1`, the “% Inhibition” value is reported as 5%. As for `O=C(CN1C(=O)C[C@H](Cc2ccc(F)cc2)C1=O)N1CCNC1=O`, the “% Inhibition” value amounted to 9%. On to `Cc1ccc(OCC(=O)Nc2cc(C)nn2-c2nc3c(cnn3-c3ccc(C)c(C)c3)c(=O)[nH]2)cc1`, for which the “% Inhibition” value is 57%.

Consider `O=S(=O)(Nc1ccc2nncn2c1)c1c(F)cccc1Cl`, for which the “% Inhibition” value came to -18%.

Take `CCCN(CCC)CCN1C(=O)[C@@H]2C(C(=O)Nc3cc(Cl)cc(Cl)c3)[C@@H]3C=C[C@]2(O3)C1C(=O)NC1CCCCC1` (some centres undefined): the “% Inhibition” value was 50%. To `O=C(NCCC1=CCOCC1)c1cnc2ccccn12` belongs -2%; to `O=C(CN1CCOCC1)Nc1ccc(N2CCOCC2)c(F)c1`, -8%. As to `Cc1cccc(NC(=O)N2CCCCCC2)n1`, the “% Inhibition” value is given as 6%. Turning to `C[C@@]12CO[C@@H](COc3ccccc3)O[C@@H]1CC[C@]1(C)C2CC[C@@H](O)[C@H]1CC(=O)N1CCC[C@H]1CO` (some centres undefined), the “% Inhibition” value is reported as 6%. `O=C(Nc1ccc2c(c1)OCCCO2)c1ccsc1`: the “% Inhibition” value was 5%.

Consider `CC1CCCN(c2nc(O)c3c(n2)NC(=O)CC3c2cccc(C(F)(F)F)c2)C1` (centres undefined), for which the “% Inhibition” value worked out at 9%. For the compound `O=C(C[C@H]1CCOC1)Nc1cc2ccc(Br)cn2n1`, the “% Inhibition” value is reported as 11%. For the compound `O=S(=O)(c1ccc(Br)o1)N1CCCC[C@H]1c1ncc[nH]1`, the “% Inhibition” value is -20%. As to `COc1ccccc1NC(=O)c1cnn2c3c(cnc12)CCCCC3`, the “% Inhibition” value came to 3%.

As to `O=C(NCCOc1cccc(F)c1)c1cccnc1NC1CCCC1`, the “% Inhibition” value was 1%. For `O=C(NCc1ccco1)c1ccc2c(c1)OCO2`, the “% Inhibition” value worked out at -7%. Regarding `Cc1n[nH]c(C)c1NC(=O)CN1CC(C)OC(C)C1` (centres undefined), the “% Inhibition” value is -7%.

For `CC(C)(C)n1ncc2c1NC(=O)C[C@@H]2c1c(F)cccc1Cl`, the “% Inhibition” value is reported as -19%. Turning to `COc1ccc(OC)c(-c2csc(N3C(=O)CC4CS(=O)(=O)CC43)n2)c1` (centres undefined), the “% Inhibition” value worked out at 10%. To `COc1ccc(-c2cnn3c(-c4ccccn4)ccnc23)cc1OC` belongs 4%; to `Cn1c2cn(-c3ccc(F)cc3)c(-c3ccccc3)c2c(=O)n1-c1ccccc1`, 6%.

Consider `COc1cccc(N2CCN(C(=O)c3cn4cc(-c5ccc(Cl)cc5)ccc4n3)CC2)c1`, for which the “% Inhibition” value is 2%. Consider `CC(C)(C)c1cc(N)c2ccccc2n1`, for which the “% Inhibition” value is recorded as -6%. As to `Cc1cc(C)c(NC(=O)OCc2cccc3cccnc23)c(C)c1`, the “% Inhibition” value turned out to be 80%. Take `Cn1nc(C2CC2)c2c(C(F)F)cc(-c3ccc4c(c3)OCO4)nc21`: the “% Inhibition” value came out at 2%. The same measure for `CCOC(=O)c1oc(NC(=O)OC(C)(C)C)nc1C(F)(F)F`: 5%; for `CCN1CCN(c2nc3ncn(CC(=O)NCCCc4ccccc4)c(=O)c3s2)CC1`: -2%. Turning to `C=CCNC(=O)CCC(=O)NCc1ccco1`, the “% Inhibition” value is given as 13%. On to `CON(C)C[C@H](O)Cn1cc(Nc2ncnc3cc(F)ccc23)cn1`, for which the “% Inhibition” value worked out at 5%. To `Cc1nc(CC(=O)Nc2cc(C3CC3)nn2-c2ccccc2)cs1` belongs 8%; to `CC(C)c1cc(=O)[nH]c(-n2nc(C3CC3)cc2NC(=O)c2ccc(F)cc2)n1`, 89%. To `CCn1ccc([C@H](C)NC(=O)c2cc(-c3ccc(OC)cc3)nc3c2c(C)nn3C)n1` belongs 12%.

`Cc1ccccc1CC(=O)Nc1ccc(-c2nc3ncccc3o2)cc1`: the “% Inhibition” value amounted to 5%. The same measure for `CN(C)CCCNCc1ccc(Cl)cc1Cl`: -7%; for `CN1CCN(Cc2cc3cc4c(cc3nc2-c2ccc(Cl)cc2)OCO4)CC1=O`: 51%; for `CCCC1CCC(c2ccc(-c3noc(-c4ccc(O)c(F)c4)n3)cc2)CC1` (centres undefined): 4%.

For the compound `CC[C@](O)(C(=O)N(C)Cc1ncon1)c1cccc(Cl)c1`, the “% Inhibition” value stood at -13%. Turning to `Cc1ccc(S(=O)(=O)N2CCN(S(C)(=O)=O)C2)cc1`, the “% Inhibition” value was found to be -3%. For `O=c1[nH]c2ccccc2c(NCc2ccccc2)c1N1CCN(c2ccccc2)CC1`, the “% Inhibition” value turned out to be 1%.

Consider `O=C(O[C@@H](c1ccccc1)N1C(=O)C(C(F)(F)F)(C(F)(F)F)c2ccccc21)C(C(F)(F)F)C(F)(F)F`, for which the “% Inhibition” value was 12%. To `COc1cc(C(=O)Nc2[nH]c(=O)ncc2F)ccc1Cl` belongs 68%; to `Cc1cc(NC(=O)C(=O)NC2CC(C)CC(C)(C)C2)n(-c2nc3c(c(=O)[nH]2)CCC3)n1` (centres undefined), 84%; to `O=C(CCn1nc2ccccn2c1=O)N1CC(CC(F)F)C1`, 6%. With `Cc1ccc(N2CCN(S(=O)(=O)c3ccccc3)[C@@H](C)C2=O)cc1F`, the “% Inhibition” value is -11%. Regarding `Cc1cc(=O)[nH]c(-n2nc(C3CC3)cc2NC(=O)C(c2ccccc2)c2ccccc2)n1`, the “% Inhibition” value was determined as 87%. As for `COc1cccc(-c2cc(C(=O)N3CCCN(C(=O)c4cc(-c5cccc(OC)c5)nc5ccccc45)CC3)c3ccccc3n2)c1`, the “% Inhibition” value is recorded as -26%. As for `Cc1cc(N(CCO)C2CC2)nc(C2CC2)n1`, the “% Inhibition” value is on record as -18%. `CCN1CCN(c2cccc(NC(=O)c3ccc4[nH]c5ccccc5c(=O)c4c3)c2)CC1`: the “% Inhibition” value came to 100%. As for `CC(=O)N1CCN(c2nc3c(s2)C[C@@H](C(=O)NCc2ccccc2F)CC3)CC1`, the “% Inhibition” value is -22%. Regarding `CC(C)(NC(=O)CC1(O)CCCCC1)C(=O)Nc1ccccc1`, the “% Inhibition” value turned out to be 5%. For the compound `Cc1cccc(C)c1OCC(=O)Nc1ccc(-c2nc3cc4ccccc4cc3[nH]2)cc1`, the “% Inhibition” value was found to be 18%. For `Cc1ccc(OCC(=O)Nc2ccc(N3CCn4c(nc5ccccc54)C3)cc2Cl)cc1`, the “% Inhibition” value is on record as -20%. On to `CC(=O)NCC(=O)N(Cc1ccco1)C1(C(=O)NC2CCCCC2)CCCCC1`, for which the “% Inhibition” value was found to be 8%. Turning to `CC(C)NC(=O)N1C[C@H]2CCCC(=O)N(Cc3cccc(F)c3)[C@H]2C1`, the “% Inhibition” value was found to be 8%. To `Cc1ccc(S(=O)(=O)Cc2nc(-c3ccc(C(=O)Nc4ccc(C)cc4Cl)cc3)oc2C)cc1` belongs 14%; to `CCc1sc(N(C(=O)Cc2ccccc2)c2ccc(C)cc2C)nc1-c1ccc(Cl)cc1`, 12%. To `C[n+]1ccc(-c2ncc(-c3ccccc3)o2)c2ccccc21` belongs 62%. For the compound `Cc1ccc(NC(=O)Nc2cc(C)ccc2N2CCCN(Cc3ccc(F)cc3)C2=O)cc1`, the “% Inhibition” value came to 30%. `CC1=NN(c2nc(C)cc(O)n2)C(=O)C1`: the “% Inhibition” value is listed as -6%. On to `COc1ccc(Cl)cc1NC(=O)Cc1c(C)nc2nc(-c3ccccc3C)nn2c1C`, for which the “% Inhibition” value is 6%.

For `CC(C)(C)CC(=O)Nc1ccccc1C(N)=O`, the “% Inhibition” value is listed as 13%. `CN(C)c1nc(N)cc(-c2cccc3cccnc23)n1`: the “% Inhibition” value is 55%.
